Inconclusive results are not listed. Calls of active or inactive are those of the source. The call rests on the fitted dose curve; in most records, active means well fitted curve in the direction sought with a large enough effect in the repeat runs; inconclusive means weak or mixed curves; inactive means no such curve, though single readings can be large; an effect the other way counts as inactive or inconclusive.

This note sets out measurements from PubChem BioAssay (NCATS).

Test [1] has as its target Cytochrome P450 2D6 (Homo sapiens) (UniProt P10635). Briefly: Cytochrome P450 family 2 subfamily D member 6 (CYP2D6) small molecule antagonists: luciferase biochemical (cell-free) qHTS assay (AID 1645840). A digest of the protocol: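 P450-Glo CYP2D6 system: proluciferin substrate converted by enzyme to luciferin, read by luminescence proportional to activity. Enzyme-substrate mix with compound 10 min at room temperature, then NADPH regeneration 1 h before detection reagent.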
(In qHTS, concentration-response curves come from the screen itself.)

For test [2], the target named is Cytochrome P450 2C9 (Homo sapiens) (UniProt P11712). Briefly: Cytochrome P450 family 2 subfamily C member 9 (CYP2C9) small molecule antagonists: luciferase biochemical (cell-free) qHTS assay (AID 1645842). The procedure, abridged: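 P450-Glo CYP2C9 system: proluciferin substrate with enzyme in mix containing 0.4% BSA, 10 min at room temperature, then NADPH regeneration solution added and incubated 1 h at 37C. Detection reagent stopped reaction; luminescence read after 20 min as RLU.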
Sequence of Cytochrome P450 2C9 (Homo sapiens) (P11712 whole entry, looked up): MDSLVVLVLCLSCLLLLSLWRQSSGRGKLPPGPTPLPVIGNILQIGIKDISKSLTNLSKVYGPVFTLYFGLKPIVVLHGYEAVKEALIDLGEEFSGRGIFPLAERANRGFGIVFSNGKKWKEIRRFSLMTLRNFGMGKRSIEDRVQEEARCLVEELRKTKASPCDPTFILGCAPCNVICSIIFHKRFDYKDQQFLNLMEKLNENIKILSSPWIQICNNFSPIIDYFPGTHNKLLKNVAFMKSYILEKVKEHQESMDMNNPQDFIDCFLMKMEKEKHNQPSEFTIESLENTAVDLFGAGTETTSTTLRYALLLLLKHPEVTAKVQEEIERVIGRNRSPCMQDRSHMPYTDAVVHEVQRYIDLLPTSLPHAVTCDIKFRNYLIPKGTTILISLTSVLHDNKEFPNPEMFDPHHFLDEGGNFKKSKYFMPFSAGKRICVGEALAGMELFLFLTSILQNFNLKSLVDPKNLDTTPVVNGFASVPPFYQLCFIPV
Further: nearly all actives have a fitted effect of over 55% in size.
Potency means the concentration at half of the fitted maximal effect.

Sequence of Cytochrome P450 2D6 (Homo sapiens) (P10635 whole entry, looked up): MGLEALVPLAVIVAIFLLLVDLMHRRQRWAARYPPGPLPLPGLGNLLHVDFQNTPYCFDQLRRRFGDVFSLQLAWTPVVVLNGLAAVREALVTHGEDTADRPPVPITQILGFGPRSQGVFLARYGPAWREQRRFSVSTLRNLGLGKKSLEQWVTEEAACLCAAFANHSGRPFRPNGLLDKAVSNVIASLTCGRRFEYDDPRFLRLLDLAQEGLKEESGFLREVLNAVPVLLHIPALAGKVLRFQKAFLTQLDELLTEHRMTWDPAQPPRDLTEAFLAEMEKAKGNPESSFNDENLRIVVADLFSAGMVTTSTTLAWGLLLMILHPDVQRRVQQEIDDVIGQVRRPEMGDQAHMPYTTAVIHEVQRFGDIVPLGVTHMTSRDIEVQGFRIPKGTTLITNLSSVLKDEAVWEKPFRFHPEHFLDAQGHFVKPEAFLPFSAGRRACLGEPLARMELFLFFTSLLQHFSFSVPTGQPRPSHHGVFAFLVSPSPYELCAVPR

Consider `Cc1c(Cl)cccc1S(=O)(=O)Nc1nc(NCCc2ccccc2)nc2c1CN(Cc1ccccc1)CC2`, for which the Potency was 4.77 µM (active) in test [1] and 6.01 µM (active) in test [2].

`Cc1ccc(C)c(NC(=O)[C@@H]2CCCN2S(=O)(=O)c2cccc3cccnc23)c1`: the Potency was 16.9 µM (active) in test [1] and 6.74 µM (active) in test [2].

Take `O=C(NCC(=O)N1CCCC1)Nc1ccc2cnccc2c1`: the Potency in test [1] is 12 µM (active). The Potency entry in test [2] was “inactive”.

Regarding `NC(N)=NC(=O)c1cnn(-c2cccc3ncccc23)c1C1CC1`, the Potency result in test [1] and in test [2] was “inactive” in each case.

Turning to `O=C(NCc1ccc(OC(F)(F)F)cc1)C1c2c(F)cccc2C(=O)N1CCc1ccccn1` (stereo unspecified), the Potency in test [1] is 10.7 µM (active); in test [2], 3.79 µM (active).

On to `O=C(Nc1ccc(N(Cc2ccsc2)C(=O)Cn2nnc3ccccc32)cc1)C1CC1`, for which the Potency in test [1] was 4.77 µM (active); in test [2], 1.51 µM (active).

In the case of `COc1ccc(S(=O)(=O)Nc2c(C)cc(C)cc2C)cc1`, in test [1], the Potency entry was “inactive”. Further, in test [2], the Potency is 2.39 µM (active).

Consider `O=c1[nH]c2cccc(N3CCN(Cc4ccc(-c5ccccc5)cc4)CC3)c2o1`, for which the Potency was 8.49 µM (active) in test [1] and 5.35 µM (active) in test [2].
